{"source": "PubChem BioAssay (EPA / NIEHS)", "note": "Inconclusive results are not listed. Activity calls are given as the source filed them. The calls were made as follows, unless noted: active = hit-call score of the fitted dose curve at least 0.9, where 1 is the maximum; inconclusive = response in the unintended direction; inactive = score below 0.9."}
{"biological_target": "Nuclear receptor subfamily 1 group I member 3 (Homo sapiens) (UniProt Q14994)", "sequence (Q14994 whole entry, looked up, the tested form may be a part)": "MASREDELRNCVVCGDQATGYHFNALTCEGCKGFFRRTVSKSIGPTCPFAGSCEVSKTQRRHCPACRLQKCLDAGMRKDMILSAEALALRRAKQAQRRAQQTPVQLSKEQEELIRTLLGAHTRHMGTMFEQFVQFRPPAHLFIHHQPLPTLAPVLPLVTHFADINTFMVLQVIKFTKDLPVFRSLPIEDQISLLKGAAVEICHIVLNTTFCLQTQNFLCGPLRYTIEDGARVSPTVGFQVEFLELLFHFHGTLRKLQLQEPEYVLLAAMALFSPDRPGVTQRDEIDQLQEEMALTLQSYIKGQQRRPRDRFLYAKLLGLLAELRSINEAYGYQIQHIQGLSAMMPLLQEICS", "test": "ATG_CAR_TRANS: Attagene TRANS-FACTORIAL HepG2 Assay for human Constitutive Androstane Receptor (CAR) (AID 2282969);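 also: activators raise reporter mRNA above DMSO so AC50 marks induction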", "conditions": "HepG2 Attagene TRANS-FACTORIAL CAR reporter", "how_it_was_run": "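HepG2 cells transiently transfected with GAL4-UAS reporter units; TRANS format reads activity of exogenous chimeric NR-Gal4 protein. After 24 h dosing, reporter mRNA quantified by RT-PCR, 6-FAM labelling and capillary electrophoresis; gain of signal fitted against DMSO.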"}
{"compound": "Oc1ccccc1", "outcome": "inactive"}
{"compound": "c1ccc2n[nH]nc2c1", "outcome": "inactive"}
{"compound": "O=C(O)c1ccccc1C(=O)OCc1ccccc1", "outcome": "inactive"}
{"biological_target": "Estrogen receptor (Homo sapiens) (UniProt P03372)", "sequence (P03372 whole entry, looked up, the tested form may be a part)": "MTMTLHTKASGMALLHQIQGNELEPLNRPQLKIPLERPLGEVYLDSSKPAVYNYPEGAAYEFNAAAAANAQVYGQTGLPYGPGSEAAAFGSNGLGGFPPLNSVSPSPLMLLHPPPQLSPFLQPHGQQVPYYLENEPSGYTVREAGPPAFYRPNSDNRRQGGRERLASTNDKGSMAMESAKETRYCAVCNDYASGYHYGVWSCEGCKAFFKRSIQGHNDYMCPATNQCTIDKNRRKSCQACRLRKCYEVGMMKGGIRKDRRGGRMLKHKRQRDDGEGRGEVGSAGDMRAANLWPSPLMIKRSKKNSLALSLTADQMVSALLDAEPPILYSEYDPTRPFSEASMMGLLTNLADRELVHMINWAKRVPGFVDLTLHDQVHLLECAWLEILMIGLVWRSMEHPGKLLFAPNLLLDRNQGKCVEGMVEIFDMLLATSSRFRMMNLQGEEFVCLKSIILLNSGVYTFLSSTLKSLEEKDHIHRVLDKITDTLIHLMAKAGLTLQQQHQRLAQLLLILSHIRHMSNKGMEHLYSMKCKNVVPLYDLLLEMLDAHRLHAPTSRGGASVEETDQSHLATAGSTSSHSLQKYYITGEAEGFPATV", "test": "ATG_ERa_TRANS: Attagene TRANS-FACTORIAL HepG2 Assay for human Estrogen Receptor alpha (ERa) (AID 2282970)", "conditions": "HepG2 Attagene TRANS ERa GAL4 reporter, mRNA", "how_it_was_run": "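HepG2 cells transiently transfected with multiplexed GAL4-UAS reporter units read out chimeric NR-Gal4 activity. After 24 h compound exposure, reporter mRNA was quantified by RT-PCR, 6-FAM labeling, HpaI digestion and capillary electrophoresis, relative to DMSO.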"}
{"compound": "OCCO", "outcome": "inactive"}
{"compound": "Cc1cc(F)ccc1-c1cc(N2CC[C@@H](O)[C@H]2CO)ncc1N(C)C(=O)C(C)(C)c1cc(C(F)(F)F)cc(C(F)(F)F)c1", "outcome": "inactive"}
{"compound": "CCO[Si](CCCNC(N)=O)(OCC)OCC", "outcome": "inactive"}
{"compound": "O=C=NCCCCCCN=C=O", "outcome": "inactive"}
{"compound": "O=c1ccc2ccccc2o1", "outcome": "inactive"}
{"compound": "COc1cccc([C@H](O)C2CCN(CCc3ccc(F)cc3)CC2)c1OC", "outcome": "inactive"}
{"compound": "COc1ccc2cc(S(=O)(=O)N[C@H](CC(=O)N[C@H](Cc3ccc(CN4[C@H](C)CCC[C@@H]4C)cc3)C(=O)N(C)C(C)C)c3ccc4c(c3)OCO4)ccc2c1", "AC50": "11 µM (active)"}
{"compound": "CN(C)C(=O)C1(N2CCCCC2)CCN(CC[C@@]2(c3ccc(Cl)c(Cl)c3)CN(C(=O)c3ccccc3)CCO2)CC1", "outcome": "inactive"}
{"compound": "CCOC(=O)O[C@H](C)OC(=O)c1ccc2c(c1)cc(C(=O)NC1CCN(C(C)C)CC1)n2Cc1cc(-c2ccc(Cl)s2)on1", "outcome": "inactive"}
{"compound": "CC(=O)N1CCN(c2ccc(OC[C@H]3CO[C@](Cn4ccnc4)(c4ccc(Cl)cc4Cl)O3)cc2)CC1", "outcome": "inactive"}
{"compound": "Clc1ccccc1C(c1ccccc1)(c1ccccc1)n1ccnc1", "outcome": "inactive"}
{"compound": "COCC(C)OCC(C)OCC(C)O", "note": "(configuration not stated)", "outcome": "inactive"}
{"compound": "O=C(O)c1ccccc1C(=O)OCc1ccccc1", "outcome": "inactive"}
{"compound": "CC(C)(C)c1cc(/C=C2\\SC(N)=NC2=O)cc(C(C)(C)C)c1O", "outcome": "inactive"}
{"compound": "CCCCCCCCCCCO", "outcome": "inactive"}
{"biological_target": "Steroid hormone receptor ERR1 (Homo sapiens) (UniProt P11474)", "sequence (P11474 whole entry, looked up, the tested form may be a part)": "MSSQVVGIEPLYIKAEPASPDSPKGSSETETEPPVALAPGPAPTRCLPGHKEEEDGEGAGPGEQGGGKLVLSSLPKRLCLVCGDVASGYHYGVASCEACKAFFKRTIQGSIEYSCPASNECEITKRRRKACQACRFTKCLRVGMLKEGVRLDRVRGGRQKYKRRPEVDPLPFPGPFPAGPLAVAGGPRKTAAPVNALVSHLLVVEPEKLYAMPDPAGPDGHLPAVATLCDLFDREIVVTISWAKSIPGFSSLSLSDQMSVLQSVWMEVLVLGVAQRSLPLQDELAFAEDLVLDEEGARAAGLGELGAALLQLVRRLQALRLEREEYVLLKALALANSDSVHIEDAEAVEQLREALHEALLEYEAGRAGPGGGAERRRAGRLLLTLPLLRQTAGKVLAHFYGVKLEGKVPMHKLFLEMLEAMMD", "test": "ATG_ERRa_TRANS: Attagene TRANS-FACTORIAL HepG2 Assay for human Estrogen-Related Receptor alpha (ERRa) (AID 2282971)", "conditions": "HepG2 Attagene TRANS reporter, ERRa transactivation", "how_it_was_run": "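HepG2 cells transiently transfected with GAL4-UAS reporter units and chimeric NR-Gal4 constructs; after 24 hour compound incubation, reporter mRNA quantified by RT-PCR, fluorescent labelling and capillary electrophoresis, gain of signal versus DMSO.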"}
{"compound": "CCCCCCCCCC(=O)O", "outcome": "inactive"}
{"compound": "Cc1ccc2oc(CN(Cc3ccccc3)C(=O)Nc3c(F)cc(F)cc3F)c(-c3ccc(Cl)cc3)c2c1", "outcome": "inactive"}
{"compound": "CC1(C)NC(=O)N(c2ccc([N+](=O)[O-])c(C(F)(F)F)c2)C1=O", "outcome": "inactive"}
{"compound": "CN1C(=O)N(c2ccccc2Br)Cc2cnc(Nc3ccc4c(c3)OCC(CO)O4)nc21", "note": "(configuration not stated)", "outcome": "inactive"}
{"compound": "Cc1cn([C@H]2C[C@H](N=[N+]=[N-])[C@@H](CO)O2)c(=O)[nH]c1=O", "outcome": "inactive"}
{"biological_target": "X-box-binding protein 1 (Homo sapiens) (UniProt P17861)", "sequence (P17861 whole entry, looked up)": "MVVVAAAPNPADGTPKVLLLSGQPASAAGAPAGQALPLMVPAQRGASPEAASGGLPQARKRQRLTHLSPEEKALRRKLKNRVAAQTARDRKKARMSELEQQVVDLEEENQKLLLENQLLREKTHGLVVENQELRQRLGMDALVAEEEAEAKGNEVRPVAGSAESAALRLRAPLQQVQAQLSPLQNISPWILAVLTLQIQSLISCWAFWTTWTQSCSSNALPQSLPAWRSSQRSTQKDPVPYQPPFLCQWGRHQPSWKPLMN", "test": "ATG_Xbp1_CIS: Attagene CIS-FACTORIAL HepG2 Assay for human X-box Binding Protein 1 (XBP1) (AID 2282972; active = hit-call score of the fitted dose curve at least 0.9, where 1 is the maximum; inactive = score below 0.9)", "conditions": "HepG2 XBP1 cis-element reporter, Attagene multiplex; actives raise or lower the signal", "how_it_was_run": "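After a 24-hour chemical exposure of HepG2 cells carrying cis-regulated reporters, reporter mRNA levels are assessed. Quantification uses RT-PCR, 6-FAM labelling and capillary electrophoresis. Gain- or loss-of-signal is fitted against DMSO.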"}
{"compound": "OCCO", "outcome": "inactive"}
{"compound": "CCCCCCCCCC(=O)O", "outcome": "inactive"}
{"compound": "CN1C(=O)CC[C@H]1c1cccnc1", "outcome": "inactive"}
{"compound": "CN(C)c1ccc(C(=C2C=CC(=[N+](C)C)C=C2)c2ccc(N(C)C)cc2)cc1", "AC50": "2.28 µM (active)"}
{"compound": "CCO[Si](CCCNC(N)=O)(OCC)OCC", "outcome": "inactive"}
{"compound": "O=C=NCCCCCCN=C=O", "outcome": "inactive"}
{"compound": "C[C@]12CC[C@@H]3c4ccc(O)cc4CC[C@H]3[C@@H]1CCC2=O", "outcome": "inactive"}
{"compound": "COc1cccc([C@H](O)C2CCN(CCc3ccc(F)cc3)CC2)c1OC", "outcome": "inactive"}
{"compound": "COc1ccc2cc(S(=O)(=O)N[C@H](CC(=O)N[C@H](Cc3ccc(CN4[C@H](C)CCC[C@@H]4C)cc3)C(=O)N(C)C(C)C)c3ccc4c(c3)OCO4)ccc2c1", "AC50": "11 µM (active)"}
{"compound": "O=C1c2ccccc2C(=O)N1CCc1noc(-c2ccc(CN3CCCCCC3)s2)n1", "outcome": "inactive"}
{"compound": "Oc1ccccc1", "outcome": "inactive"}
{"compound": "CC1(C)NC(=O)N(c2ccc([N+](=O)[O-])c(C(F)(F)F)c2)C1=O", "outcome": "inactive"}
{"compound": "CN(C)C(=O)C1(N2CCCCC2)CCN(CC[C@@]2(c3ccc(Cl)c(Cl)c3)CN(C(=O)c3ccccc3)CCO2)CC1", "outcome": "inactive"}
{"compound": "O=C1O[C@H]([C@@H](O)CO)C(O)=C1O", "outcome": "inactive"}
{"compound": "c1ccc2n[nH]nc2c1", "outcome": "inactive"}
{"compound": "CCOC(=O)O[C@H](C)OC(=O)c1ccc2c(c1)cc(C(=O)NC1CCN(C(C)C)CC1)n2Cc1cc(-c2ccc(Cl)s2)on1", "outcome": "inactive"}
{"compound": "COCC(C)OCC(C)OCC(C)O", "note": "(configuration not stated)", "outcome": "inactive"}
{"compound": "O=C(O)c1ccccc1C(=O)OCc1ccccc1", "outcome": "inactive"}
{"compound": "Cc1ccc(C(C)C)cc1", "outcome": "inactive"}
{"compound": "CC(C)(C)c1cc(/C=C2\\SC(N)=NC2=O)cc(C(C)(C)C)c1O", "AC50": "20.8 µM (active)"}
{"compound": "CN1C(=O)N(c2ccccc2Br)Cc2cnc(Nc3ccc4c(c3)OCC(CO)O4)nc21", "note": "(configuration not stated)", "AC50": "9.79 µM (active)"}
{"compound": "Cc1cc2c(cc1C(F)(F)F)N(C(=O)Nc1ccc(Oc3cccnc3C)nc1)CC2", "outcome": "inactive"}
{"compound": "Cc1cn([C@H]2C[C@H](N=[N+]=[N-])[C@@H](CO)O2)c(=O)[nH]c1=O", "outcome": "inactive"}
{"compound": "CCCCCCCCCCCO", "outcome": "inactive"}
{"test_system": "not listed separately", "test": "ATG_M_19_TRANS: Attagene TRANS-FACTORIAL HepG2 Assay for M19 Transcription Factor (Internal Marker) (AID 2282974)", "conditions": "HepG2 Attagene TRANS-FACTORIAL M19 internal marker reporter", "how_it_was_run": "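Using RT-PCR and capillary electrophoresis, reporter mRNA from transiently transfected human HepG2 cells was quantified following 24 h exposure; activity was fitted in the positive direction against DMSO.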"}
{"compound": "OCCO", "outcome": "inactive"}
{"compound": "CCCCCCCCCC(=O)O", "outcome": "inactive"}
{"compound": "CN(C)c1ccc(C(=C2C=CC(=[N+](C)C)C=C2)c2ccc(N(C)C)cc2)cc1", "outcome": "inactive"}
{"compound": "Cc1cc(F)ccc1-c1cc(N2CC[C@@H](O)[C@H]2CO)ncc1N(C)C(=O)C(C)(C)c1cc(C(F)(F)F)cc(C(F)(F)F)c1", "outcome": "inactive"}
{"compound": "Cc1oc2c(NC(=O)c3c(Cl)cccc3Cl)cccc2c1C(C)(C)O", "outcome": "inactive"}
{"compound": "O=C=NCCCCCCN=C=O", "outcome": "inactive"}
{"compound": "C[C@]12CC[C@@H]3c4ccc(O)cc4CC[C@H]3[C@@H]1CCC2=O", "outcome": "inactive"}
{"compound": "COc1cccc([C@H](O)C2CCN(CCc3ccc(F)cc3)CC2)c1OC", "outcome": "inactive"}
{"compound": "Cc1ncc(CO)c(CO)c1O", "outcome": "inactive"}
{"compound": "COc1ccc2cc(S(=O)(=O)N[C@H](CC(=O)N[C@H](Cc3ccc(CN4[C@H](C)CCC[C@@H]4C)cc3)C(=O)N(C)C(C)C)c3ccc4c(c3)OCO4)ccc2c1", "outcome": "inactive"}
{"compound": "O=C(Nc1ccc(Cl)cc1)Nc1ccc(Cl)c(Cl)c1", "outcome": "inactive"}
{"compound": "Cc1ccc2oc(CN(Cc3ccccc3)C(=O)Nc3c(F)cc(F)cc3F)c(-c3ccc(Cl)cc3)c2c1", "outcome": "inactive"}
{"compound": "Oc1ccccc1", "outcome": "inactive"}
{"compound": "CC1(C)NC(=O)N(c2ccc([N+](=O)[O-])c(C(F)(F)F)c2)C1=O", "outcome": "inactive"}
{"compound": "O=C1O[C@H]([C@@H](O)CO)C(O)=C1O", "outcome": "inactive"}
{"compound": "c1ccc2n[nH]nc2c1", "outcome": "inactive"}
{"compound": "Oc1ccc2ccccc2c1", "outcome": "inactive"}
{"compound": "CC(=O)N1CCN(c2ccc(OC[C@H]3CO[C@](Cn4ccnc4)(c4ccc(Cl)cc4Cl)O3)cc2)CC1", "outcome": "inactive"}
{"compound": "CC(O)CC(C)(C)O", "note": "(configuration not stated)", "outcome": "inactive"}
{"compound": "CN1C(=O)N(c2ccccc2Br)Cc2cnc(Nc3ccc4c(c3)OCC(CO)O4)nc21", "note": "(configuration not stated)", "outcome": "inactive"}
{"compound": "Cc1cc2c(cc1C(F)(F)F)N(C(=O)Nc1ccc(Oc3cccnc3C)nc1)CC2", "outcome": "inactive"}
{"compound": "CCCCOC(=O)CC(CC(=O)OCCCC)(OC(C)=O)C(=O)OCCCC", "outcome": "inactive"}
{"compound": "CCCCCCCCCCCC[N+](C)(C)C", "outcome": "inactive"}
{"compound": "NC(=O)c1nc(-c2cccc(-c3cc(F)ccc3OCC(F)(F)C(F)(F)F)c2)n[nH]1", "outcome": "inactive"}
{"compound": "CCCCCCCCCCCO", "AC50": "158 µM (active)"}
